High-throughput results (PubChem)
Shown are actives, neighbours in structure and some others; about 4.5% of the full set was active somewhere.
697 NFkB inh = inhibitors of the PMA/ionomycin-induced NF-kB reporter in 697 B cells | inhibition, % at 4 µM | 330,000 compounds, 0.33% hits | 697 B-cell NF-kB luciferase reporter, 16 h; in the data active means inhibition above about 35%
Mdm2-MdmX inh = human Mdm2/MdmX binding inhibition. O15151+Q00987. SaOS-2 split-luciferase Mdm2/MdmX complementation, luminescence. inhibition, % at 8 µM. 330,000 compounds, 3% hits;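 active means inhibition of at least 50% at 8 µM in the primary screen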
Target sequence (O15151 whole entry, looked up): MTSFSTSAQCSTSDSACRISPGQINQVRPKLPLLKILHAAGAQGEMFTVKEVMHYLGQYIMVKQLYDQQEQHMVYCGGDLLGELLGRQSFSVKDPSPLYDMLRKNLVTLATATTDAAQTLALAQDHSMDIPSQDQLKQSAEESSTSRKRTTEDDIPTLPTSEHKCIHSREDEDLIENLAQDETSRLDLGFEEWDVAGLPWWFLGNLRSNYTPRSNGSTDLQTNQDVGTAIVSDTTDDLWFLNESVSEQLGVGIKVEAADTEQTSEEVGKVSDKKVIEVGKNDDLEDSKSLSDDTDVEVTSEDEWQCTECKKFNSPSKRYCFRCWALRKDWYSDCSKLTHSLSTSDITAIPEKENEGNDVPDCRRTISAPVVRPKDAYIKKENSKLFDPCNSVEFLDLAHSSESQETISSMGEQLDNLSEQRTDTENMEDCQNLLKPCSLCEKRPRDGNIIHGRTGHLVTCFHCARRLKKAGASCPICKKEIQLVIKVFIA
Target sequence (Q00987 whole entry, looked up): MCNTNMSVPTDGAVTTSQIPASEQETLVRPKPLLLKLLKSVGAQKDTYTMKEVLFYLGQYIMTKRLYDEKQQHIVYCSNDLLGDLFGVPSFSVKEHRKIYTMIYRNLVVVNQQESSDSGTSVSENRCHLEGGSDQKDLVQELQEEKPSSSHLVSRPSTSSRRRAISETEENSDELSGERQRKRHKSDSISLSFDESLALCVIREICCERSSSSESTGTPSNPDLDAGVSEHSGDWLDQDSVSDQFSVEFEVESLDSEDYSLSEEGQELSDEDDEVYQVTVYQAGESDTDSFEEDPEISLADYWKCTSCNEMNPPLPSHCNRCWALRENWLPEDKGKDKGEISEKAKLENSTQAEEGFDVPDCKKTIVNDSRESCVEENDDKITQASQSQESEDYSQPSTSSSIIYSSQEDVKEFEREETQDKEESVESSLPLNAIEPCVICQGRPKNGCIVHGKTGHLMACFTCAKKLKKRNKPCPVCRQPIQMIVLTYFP
aSyn 5UTR inh = MLPCN primary screen, SNCA 5' untranslated region; alpha-synuclein 5'UTR reporter, inhibitor activity; inhibition, % (tested at 7.5 µM); 300,000 compounds, 0.82% hits; AID 1813; in the data active means inhibition above about 60%; inconclusive means no clear call, values can overlap the other calls;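 further: H4 neuroglioblastoma cells stably carrying SNCA 5'UTR luciferase fusion; 0% = DMSO wells and 100% = positive control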
Jurkat NFkB inh = lowers PMA/ionomycin-induced NF-kB signal in Jurkat cells | PMA/ionomycin-induced NF-kB luciferase reporter, luminescence | inhibition, % at 4 µM | 330,000 compounds, 0.53% hits | AID 435003; in the data active means inhibition above about 50%
Gli-Sufu antag = antagonists of Gli-Sufu signaling | Sufu-KO-LIGHT fibroblasts, Gli luciferase reporter luminescence | inhibition, % at 5 µM | 340,000 compounds, 0.74% hits | AID 588413;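 active means inhibition above about 55%, limit read from the data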;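 further: 0% = DMSO-treated cells and 100% = wells with medium but no cells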
CSC inhib = cancer stem cell inhibition; cancer stem cell-like cells viability, luminescence; inhibition, % at 7.5 µM; 300,000 compounds, 1.1% hits; AID 2717; in the data active means inhibition above about 75%; inconclusive means no clear call, values can overlap the other calls; tested in HMLE shEcad cells
Mdm2 MdmX conf = human Mdm2/MdmX binding inhibition, confirmed. 10,000 compounds, 55% hits. inhibition, % at 8 µM. shares compounds with Mdm2-MdmX inh. AID 489028. luminescent assay; in the data active means inhibition above about 40%
Full FLuc ctr = full-length luciferase inhibition in Mdm2/MdmX counter-screen. shares compounds with Mdm2-MdmX inh. SaOS-2 full-length luciferase counterscreen, luminescence. inhibition, % at 8 µM. 6,200 compounds, 77% hits;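 active means mean inhibition at 8 µM reaching about 37%, which flags the compound as non-specific, limit read from the data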;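 further: p53-null SaOS-2 cells with luciferase driven by a doxycycline-inducible promoter; compound on cells about two nights before reading with doxycycline added after day one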
An asterisk follows results filed as active; ? = inconclusive; . = not tested or not shown.

SMILES	697 NFkB inh	Mdm2-MdmX inh	aSyn 5UTR inh	Jurkat NFkB inh	Gli-Sufu antag	CSC inhib	Mdm2 MdmX conf	Full FLuc ctr
c1ccc(Nc2nc(N3CCCCC3)nc(N3CCNCC3)n2)cc1	-8	62*	4	3	14	-1	30	.
COC(=O)C1=C(C)N(Cc2ccccc2)C(=NCc2ccc3c(c2)OCO3)N[C@H]1c1ccccc1	10	56*	.	11	35	5	8	.
CC(C)c1ccc(/C=N/NC(=O)c2cc(-c3cccc([N+](=O)[O-])c3)n[nH]2)cc1	-4	51*	0	-1	1	62	17	.
COc1ccc(-c2nn(-c3ccccc3)cc2/C=C/C(=O)OCC(=O)Nc2ccccc2C#N)cc1	-8	88*	0	-2	11	10	9	.
Cc1ccccc1C(=O)N1CCN(c2ccc(NC(=O)CSc3ccc(Cl)cc3)cc2)CC1	-62	61*	51	2	-3	25	49*	42*
CCN(CC)CCn1c2ccccc2c2cnc(N=CN(C)C)c(C#N)c21	-24	-8	-29	-38	6	-4	.	.
Cc1cc(C)cc(CC(Cc2nc3ccccc3[nH]2)c2nc3ccccc3[nH]2)c1 (stereo not drawn)	-36	91*	-9	-14	-16	182*	24	.
O=S(=O)(c1cccc(C(F)(F)F)c1)N1CCN(CC(O)COCc2ccccc2)CC1 (stereo not drawn)	-40	2	.	-14	8	-1	.	.
COc1c(Cl)cc(Cl)cc1/C=C/C(=O)c1ccc(NC(=O)c2cccs2)cc1	-70	99*	-115	-24	-33	103*	95*	59*
CCOC(=O)c1c(-c2ccccc2)oc2ccc(O)c(CN3CCN(C)CC3)c12	-80	51*	-7	23	10	8	45*	59*
CC(C)(C)C(=O)/C(=C/c1ccc(Cl)cc1)n1cncn1	-21	99*	-173	48	-7	30	100*	0
CC1=NOC(=O)/C1=C/c1ccc(-c2ccc(Cl)cc2)o1	21	100*	.	15	.	26	48*	17
Cc1ccc(-c2nn3nnnc3c3ccccc23)cc1C	-12	6	35	10	-10	2	.	.
OCCN1CCN(c2ncnc3ccc(Br)cc23)CC1	-14	51*	-39	27	-6	.	60*	45*
N/C(=N\OC(=O)c1ccc([N+](=O)[O-])cc1Cl)c1ccccn1	-60	54*	69*	-24	2	6	37	.
N=c1n(CCO)c2ccccc2n1CCOc1ccc(Cl)cc1Cl	-33	97*	19	20	9	12	42*	25
CCN(c1ccccc1)S(=O)(=O)c1cccc(C(=O)NCc2ccccn2)c1	-6	9	-4	8	11	-14	.	.
Cc1[nH]c(N=Nc2ccccc2)nc1N=Nc1ccccc1	-12	77*	63*	-3	13	105*	84*	24
CCC1=NNc2cccc3c(OC)ccc1c23	2	62*	25	6	.	.	24	.
Cc1ccc(S(=O)(=O)N2CCOCC2)cc1NC(=O)COC(=O)COc1cccc2c1OC(C)(C)C2	-1	27	-6	12	7	-15	.	.
O=C1C=C(c2ccc3ncccc3c2)C[C@@H](c2ccc(F)cc2)C1	-10	32	.	22	8	18	.	.
CN(CC(=O)Nc1ccc(Cl)cc1)C(=O)CNC(=O)Cc1cccc2ccccc12	13	5	.	19	-22	26	.	.
CCCN1CCC2(CC1)C(C#N)=C(N)Oc1c2sc2nc(C)cc(C)c12	-49	-2	-31	-2	-14	-5	.	.
CCOC(=O)/C(C#N)=C/c1cc(C)n(-c2ccc(Br)cc2)c1C	0	-6	-39	-15	.	-4	.	.
Oc1ccccc1/C=N/[n+]1ccccc1	-96	53*	15	-42	35	1	53*	121*
SMILES	697 NFkB inh	Mdm2-MdmX inh	aSyn 5UTR inh	Jurkat NFkB inh	Gli-Sufu antag	CSC inhib	Mdm2 MdmX conf	Full FLuc ctr
CCOC(=O)N1CCN(S(=O)(=O)c2ccc(C(=O)N(CCN(CC)CC)c3nc4c(C)cccc4s3)cc2)CC1	3	19	19	-12	19	-7	.	.
C=CCN=c1scc(-c2ccc(F)cc2)n1/N=C/c1ccccn1	-202	-6	-39	-50	-2	33	.	.
COc1ccc(O)c(/C=C2/SC(=S)N(Cc3ccccc3)C2=O)c1	-4	31	-21	-2	-7	43	.	.
COc1cc(C(=O)Oc2ccccc2/C=N/NC(=O)c2ccc(C)c(Cl)c2)cc(OC)c1OC	-34	58*	84*	28	20	24	27	.
O=C(CC(Nc1cccc(Cl)c1Cl)C(=O)O)c1ccccc1 (stereo not drawn)	-31	17	-47	-21	1	-6	.	.
COCCn1c(N)c(Sc2ccccc2[N+](=O)[O-])c(=O)[nH]c1=O	12	-17	4	2	5	3	.	.
Cc1ccc(C2CC(c3cccs3)=NN2C(=O)CSC2=NCCS2)cc1 (stereo not drawn)	-8	55*	-8	-2	17	3	28	.
OCCCn1c(C2CCCN2c2nc(-c3ccc(F)cc3)cs2)nc2cc(Cl)c(N3CCCCC3)cc21 (stereo not drawn)	5	63*	-27	11	15	1	-6	.
COc1ccc2cc3c(N)nn(C(=O)C4CCC(C(C)(C)C)CC4)c3nc2c1 (stereo not drawn)	-28	94*	42	18	-29	59	88*	11
CCCCNC1C(CC)C(CCC)C(C#N)(C#N)C1(C#N)C#N (stereo not drawn)	33	61*	7	37	-17	0	31	56*
Cc1ccc(S(=O)(=O)Nc2ccc(O)c(Sc3ncn[nH]3)c2)cc1	27	17	7	10	-8	4	.	.
COc1ccc2c(c1)CC/C2=N\OC(=O)c1ccccc1C	-93	100*	-136	-88	-47	-1	35	22
COC(=O)c1cccc(C23CC4(C2)[C@H](CN(Cc2ccc(C(F)(F)F)cc2)[C@@H]4c2ccccc2)C3c2ccc(C(F)(F)F)cc2)c1 (stereo partly drawn)	-33	73*	0	25	-14	17	59*	24
